Holding throughout (experiment): log2 ratio of Biotin-Ahx-Ub-VS probe labelling (fragment/DMSO); higher = less target engagement (more negative = stronger competition), active = hit call of the paper (q ≤ 0.05, log2 ratio ≤ -1)
What all share (conditions): compound concentration: 200 uM; treatment time: 3 h

Assay [1] deals with UniProt O00507. An outline of the steps:
(§1)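 HEK293T lysate (495 µg per sample, in Tris/CHAPS/IGEPAL buffer with protease inhibitors) was treated in triplicate with fragment at 200 µM or with DMSO for 3 h. It was then treated with Biotin-Ahx-Ub-VS (0.5 µM final) for 1 h. Labelled DUBs were NeutrAvidin-enriched, digested with LysC and trypsin, and run by diaPASEF LC-MS/MS. Spectronaut label-free quantities were global-median-normalised. Values are average log2 ratios fragment/DMSO by unpaired t-test, using proteins with ≥2 unique peptides.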

Assay [2] has as its target UniProt P51784. An outline of the steps:
as §1

Assay [3] concerns the target T1, UniProt Q5T2D3.
T1 sequence (whole entry): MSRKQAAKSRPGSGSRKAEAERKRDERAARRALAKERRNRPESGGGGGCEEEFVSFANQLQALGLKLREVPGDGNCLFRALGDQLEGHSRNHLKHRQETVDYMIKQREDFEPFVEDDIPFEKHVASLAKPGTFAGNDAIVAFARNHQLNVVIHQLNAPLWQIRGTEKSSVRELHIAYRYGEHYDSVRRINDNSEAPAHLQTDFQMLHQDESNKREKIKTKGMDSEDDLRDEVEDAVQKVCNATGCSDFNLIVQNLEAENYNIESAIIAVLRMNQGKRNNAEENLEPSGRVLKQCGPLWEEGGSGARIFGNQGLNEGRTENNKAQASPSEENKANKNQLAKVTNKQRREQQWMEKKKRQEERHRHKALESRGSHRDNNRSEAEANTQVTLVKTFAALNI
Summed up:
as §1

In assay [4] the target is T2, UniProt Q8TE49.
T2 sequence (whole entry): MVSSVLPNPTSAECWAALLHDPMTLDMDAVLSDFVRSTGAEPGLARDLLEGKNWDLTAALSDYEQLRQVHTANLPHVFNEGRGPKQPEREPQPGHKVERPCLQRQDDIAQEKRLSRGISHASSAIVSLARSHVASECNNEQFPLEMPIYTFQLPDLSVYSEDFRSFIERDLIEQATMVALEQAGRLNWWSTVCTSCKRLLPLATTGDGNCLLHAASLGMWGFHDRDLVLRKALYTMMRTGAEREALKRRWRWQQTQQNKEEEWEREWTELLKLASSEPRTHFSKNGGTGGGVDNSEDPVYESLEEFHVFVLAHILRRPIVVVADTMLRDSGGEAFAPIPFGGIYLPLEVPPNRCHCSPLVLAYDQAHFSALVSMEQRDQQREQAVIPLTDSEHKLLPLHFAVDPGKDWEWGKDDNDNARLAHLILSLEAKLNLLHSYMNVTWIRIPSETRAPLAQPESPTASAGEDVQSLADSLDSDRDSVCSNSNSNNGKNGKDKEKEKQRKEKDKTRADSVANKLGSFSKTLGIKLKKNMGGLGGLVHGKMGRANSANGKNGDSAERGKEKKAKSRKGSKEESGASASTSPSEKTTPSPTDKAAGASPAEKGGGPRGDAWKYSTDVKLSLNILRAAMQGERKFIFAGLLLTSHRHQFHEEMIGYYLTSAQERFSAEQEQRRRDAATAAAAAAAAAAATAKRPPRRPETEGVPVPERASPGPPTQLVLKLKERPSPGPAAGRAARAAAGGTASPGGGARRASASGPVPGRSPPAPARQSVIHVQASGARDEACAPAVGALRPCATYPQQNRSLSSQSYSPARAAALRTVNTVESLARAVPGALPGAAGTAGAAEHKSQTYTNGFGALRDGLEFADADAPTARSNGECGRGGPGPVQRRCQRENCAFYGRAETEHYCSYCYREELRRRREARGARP
Summed up:
as §1

Assay [5] deals with T3, UniProt Q9P2H5.
T3 sequence (whole entry): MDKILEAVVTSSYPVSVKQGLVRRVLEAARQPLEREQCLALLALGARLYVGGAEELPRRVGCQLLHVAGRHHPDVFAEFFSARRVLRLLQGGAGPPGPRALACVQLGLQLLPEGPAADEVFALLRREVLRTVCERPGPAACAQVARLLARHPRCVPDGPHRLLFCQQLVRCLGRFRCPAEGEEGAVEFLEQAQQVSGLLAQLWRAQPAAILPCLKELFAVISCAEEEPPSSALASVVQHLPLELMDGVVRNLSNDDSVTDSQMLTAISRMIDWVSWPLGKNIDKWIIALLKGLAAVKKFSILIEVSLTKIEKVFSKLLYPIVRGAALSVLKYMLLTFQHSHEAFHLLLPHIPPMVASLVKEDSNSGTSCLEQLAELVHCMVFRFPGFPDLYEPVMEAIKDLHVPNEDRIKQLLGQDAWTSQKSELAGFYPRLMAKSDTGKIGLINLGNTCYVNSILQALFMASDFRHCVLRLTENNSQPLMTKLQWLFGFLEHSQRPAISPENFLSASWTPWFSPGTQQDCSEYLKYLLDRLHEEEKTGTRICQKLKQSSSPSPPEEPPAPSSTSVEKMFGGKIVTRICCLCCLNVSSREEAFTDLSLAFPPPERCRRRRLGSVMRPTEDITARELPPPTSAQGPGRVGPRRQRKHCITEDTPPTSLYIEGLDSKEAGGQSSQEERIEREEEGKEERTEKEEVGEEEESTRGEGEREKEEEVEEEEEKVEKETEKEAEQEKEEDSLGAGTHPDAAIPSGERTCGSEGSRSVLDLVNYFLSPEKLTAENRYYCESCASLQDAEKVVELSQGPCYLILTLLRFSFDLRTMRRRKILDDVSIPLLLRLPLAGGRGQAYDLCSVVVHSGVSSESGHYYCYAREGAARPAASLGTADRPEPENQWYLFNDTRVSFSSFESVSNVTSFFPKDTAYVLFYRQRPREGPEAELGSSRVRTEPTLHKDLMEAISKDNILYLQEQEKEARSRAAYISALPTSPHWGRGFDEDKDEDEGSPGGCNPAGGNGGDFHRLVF
Summed up: as §1

Assay [6] deals with T4, UniProt Q9UGI0.
T4 sequence (whole entry): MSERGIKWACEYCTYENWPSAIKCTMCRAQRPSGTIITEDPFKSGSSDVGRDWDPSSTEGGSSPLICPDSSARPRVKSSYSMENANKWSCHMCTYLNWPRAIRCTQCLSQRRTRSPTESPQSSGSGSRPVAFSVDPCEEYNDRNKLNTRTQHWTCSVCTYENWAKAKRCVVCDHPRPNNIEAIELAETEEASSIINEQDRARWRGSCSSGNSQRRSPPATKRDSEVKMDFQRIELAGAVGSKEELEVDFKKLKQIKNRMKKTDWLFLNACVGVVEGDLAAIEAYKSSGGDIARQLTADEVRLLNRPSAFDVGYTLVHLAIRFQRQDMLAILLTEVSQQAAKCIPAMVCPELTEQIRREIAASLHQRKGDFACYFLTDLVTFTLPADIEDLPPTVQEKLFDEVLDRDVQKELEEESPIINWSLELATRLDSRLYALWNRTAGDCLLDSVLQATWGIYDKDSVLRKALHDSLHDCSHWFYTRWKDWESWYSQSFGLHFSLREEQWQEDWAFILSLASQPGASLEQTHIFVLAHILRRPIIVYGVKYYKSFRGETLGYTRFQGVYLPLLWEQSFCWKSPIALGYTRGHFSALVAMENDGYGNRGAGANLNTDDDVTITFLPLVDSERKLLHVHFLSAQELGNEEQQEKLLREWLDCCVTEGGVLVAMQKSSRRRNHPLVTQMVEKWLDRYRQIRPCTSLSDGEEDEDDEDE
Summed up:
as §1

Assay [7] deals with T5, YOD1 (UniProt Q5VVQ6).
T5 sequence (whole entry): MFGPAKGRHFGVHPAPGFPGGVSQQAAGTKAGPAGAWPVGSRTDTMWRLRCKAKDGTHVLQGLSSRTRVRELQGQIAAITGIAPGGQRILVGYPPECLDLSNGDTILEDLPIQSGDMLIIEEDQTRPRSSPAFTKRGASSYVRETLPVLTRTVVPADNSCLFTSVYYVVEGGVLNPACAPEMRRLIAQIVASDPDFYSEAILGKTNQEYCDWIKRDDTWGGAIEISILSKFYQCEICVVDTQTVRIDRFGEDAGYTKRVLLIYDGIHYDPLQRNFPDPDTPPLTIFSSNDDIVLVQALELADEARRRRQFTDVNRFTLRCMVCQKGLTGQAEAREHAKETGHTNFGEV
An outline of the steps: as §1

Unmarked numbers belong to inactive results.

Sequence of UniProt O00507 (O00507 whole entry, the tested form may be a part): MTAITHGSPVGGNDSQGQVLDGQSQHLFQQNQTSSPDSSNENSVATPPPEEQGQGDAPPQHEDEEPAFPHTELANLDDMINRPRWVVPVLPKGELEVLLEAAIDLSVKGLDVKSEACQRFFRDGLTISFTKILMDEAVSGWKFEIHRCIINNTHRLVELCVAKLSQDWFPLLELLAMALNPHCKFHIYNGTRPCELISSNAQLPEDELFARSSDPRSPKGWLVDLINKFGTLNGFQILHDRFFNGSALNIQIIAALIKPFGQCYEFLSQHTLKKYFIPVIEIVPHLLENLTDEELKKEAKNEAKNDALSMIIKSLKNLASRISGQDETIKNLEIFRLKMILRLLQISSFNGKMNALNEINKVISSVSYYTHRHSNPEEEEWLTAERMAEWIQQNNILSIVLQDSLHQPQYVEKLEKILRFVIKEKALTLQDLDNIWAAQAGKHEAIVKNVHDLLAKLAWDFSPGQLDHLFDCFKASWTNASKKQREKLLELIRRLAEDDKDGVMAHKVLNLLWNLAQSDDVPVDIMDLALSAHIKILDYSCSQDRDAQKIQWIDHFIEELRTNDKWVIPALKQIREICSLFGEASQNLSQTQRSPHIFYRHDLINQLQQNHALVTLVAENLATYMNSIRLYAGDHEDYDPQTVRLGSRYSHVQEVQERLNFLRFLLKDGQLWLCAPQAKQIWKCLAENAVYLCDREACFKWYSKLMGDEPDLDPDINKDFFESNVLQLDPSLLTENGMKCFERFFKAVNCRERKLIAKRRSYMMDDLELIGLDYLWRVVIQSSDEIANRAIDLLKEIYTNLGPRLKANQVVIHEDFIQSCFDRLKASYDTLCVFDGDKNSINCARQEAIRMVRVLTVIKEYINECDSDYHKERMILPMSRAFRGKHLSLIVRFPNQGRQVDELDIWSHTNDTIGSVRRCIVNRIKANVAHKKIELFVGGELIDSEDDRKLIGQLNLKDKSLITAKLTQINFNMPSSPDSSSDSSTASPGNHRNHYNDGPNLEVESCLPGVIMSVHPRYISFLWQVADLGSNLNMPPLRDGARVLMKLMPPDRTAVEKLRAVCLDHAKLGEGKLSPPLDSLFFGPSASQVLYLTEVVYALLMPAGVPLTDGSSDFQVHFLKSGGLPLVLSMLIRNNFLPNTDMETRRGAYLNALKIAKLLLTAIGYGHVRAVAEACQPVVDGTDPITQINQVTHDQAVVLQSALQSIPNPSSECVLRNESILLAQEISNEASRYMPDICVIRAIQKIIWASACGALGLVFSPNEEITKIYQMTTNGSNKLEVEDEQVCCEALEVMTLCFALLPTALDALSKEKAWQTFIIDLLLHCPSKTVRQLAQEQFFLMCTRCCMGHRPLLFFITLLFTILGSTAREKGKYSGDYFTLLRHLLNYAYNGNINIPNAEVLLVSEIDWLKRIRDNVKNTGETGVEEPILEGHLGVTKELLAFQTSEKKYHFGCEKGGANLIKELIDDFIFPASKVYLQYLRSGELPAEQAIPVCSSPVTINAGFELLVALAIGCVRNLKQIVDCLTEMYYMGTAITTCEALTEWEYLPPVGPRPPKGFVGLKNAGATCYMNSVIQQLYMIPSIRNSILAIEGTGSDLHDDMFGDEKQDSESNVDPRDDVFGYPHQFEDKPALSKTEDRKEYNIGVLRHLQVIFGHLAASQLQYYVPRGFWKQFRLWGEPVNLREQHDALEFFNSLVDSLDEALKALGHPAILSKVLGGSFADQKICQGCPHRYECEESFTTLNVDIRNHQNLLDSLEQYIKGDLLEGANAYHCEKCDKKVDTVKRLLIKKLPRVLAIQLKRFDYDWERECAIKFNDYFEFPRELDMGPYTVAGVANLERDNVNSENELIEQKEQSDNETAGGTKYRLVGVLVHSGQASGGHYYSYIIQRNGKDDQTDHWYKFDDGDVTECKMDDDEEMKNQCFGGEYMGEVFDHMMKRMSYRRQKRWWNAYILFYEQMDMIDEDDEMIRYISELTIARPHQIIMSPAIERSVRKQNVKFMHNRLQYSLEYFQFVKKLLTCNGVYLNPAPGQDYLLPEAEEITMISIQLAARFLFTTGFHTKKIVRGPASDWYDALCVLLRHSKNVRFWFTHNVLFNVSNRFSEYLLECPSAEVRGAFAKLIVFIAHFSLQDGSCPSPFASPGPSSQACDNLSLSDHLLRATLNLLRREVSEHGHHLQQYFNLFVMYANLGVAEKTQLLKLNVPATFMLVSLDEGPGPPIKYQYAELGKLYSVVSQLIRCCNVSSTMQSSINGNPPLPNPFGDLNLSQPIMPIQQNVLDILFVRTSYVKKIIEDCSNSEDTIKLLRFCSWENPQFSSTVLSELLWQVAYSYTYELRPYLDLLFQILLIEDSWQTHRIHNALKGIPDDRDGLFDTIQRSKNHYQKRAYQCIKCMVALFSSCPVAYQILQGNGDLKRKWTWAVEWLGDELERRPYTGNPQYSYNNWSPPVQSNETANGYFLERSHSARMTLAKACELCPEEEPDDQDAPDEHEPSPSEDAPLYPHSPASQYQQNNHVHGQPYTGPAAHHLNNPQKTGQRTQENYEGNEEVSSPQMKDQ
Sequence of UniProt P51784 (P51784 whole entry): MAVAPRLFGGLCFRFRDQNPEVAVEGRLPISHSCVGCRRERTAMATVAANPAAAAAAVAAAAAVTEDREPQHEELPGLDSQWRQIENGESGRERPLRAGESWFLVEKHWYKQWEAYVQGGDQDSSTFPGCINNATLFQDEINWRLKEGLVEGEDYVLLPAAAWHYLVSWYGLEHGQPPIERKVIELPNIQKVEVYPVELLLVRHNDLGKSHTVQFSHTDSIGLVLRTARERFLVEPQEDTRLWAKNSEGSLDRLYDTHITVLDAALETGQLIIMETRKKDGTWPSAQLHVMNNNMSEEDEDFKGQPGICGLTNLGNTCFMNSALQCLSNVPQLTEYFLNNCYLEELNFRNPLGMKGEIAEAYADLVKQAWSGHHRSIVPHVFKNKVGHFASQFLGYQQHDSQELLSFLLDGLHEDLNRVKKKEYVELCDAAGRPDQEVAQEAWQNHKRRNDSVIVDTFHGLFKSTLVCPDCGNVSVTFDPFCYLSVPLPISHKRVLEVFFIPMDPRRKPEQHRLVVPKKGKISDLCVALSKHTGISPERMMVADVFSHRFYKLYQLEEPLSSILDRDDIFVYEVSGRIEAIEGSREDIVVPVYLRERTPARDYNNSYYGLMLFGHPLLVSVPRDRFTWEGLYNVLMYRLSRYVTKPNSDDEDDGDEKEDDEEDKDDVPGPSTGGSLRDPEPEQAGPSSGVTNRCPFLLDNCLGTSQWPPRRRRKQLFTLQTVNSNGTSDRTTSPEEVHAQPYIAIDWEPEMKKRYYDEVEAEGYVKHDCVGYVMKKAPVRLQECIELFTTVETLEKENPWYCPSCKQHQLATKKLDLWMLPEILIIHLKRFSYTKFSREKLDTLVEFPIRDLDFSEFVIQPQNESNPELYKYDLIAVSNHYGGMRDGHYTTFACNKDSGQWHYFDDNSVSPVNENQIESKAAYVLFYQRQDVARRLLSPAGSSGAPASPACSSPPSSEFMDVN

Take `CCN(C(=O)CCl)C1CCS(=O)(=O)C1` (stereo unspecified): the “log2 ratio of Biotin-Ahx-Ub-VS probe labelling” value (shortened to “log2 ratio”) in assay [1] is 0.545; in assay [2] it was -0.0519; in assay [3] it was 0.00795; in assay [4], -0.222; in assay [5], -0.211; in assay [6], -0.289. In assay [7], the “log2 ratio” value was 0.133.

Consider `O=C(CCl)N1c2ccccc2NC(=O)C12CCCC2`, for which the “log2 ratio” value in assay [1] is -0.37; in assay [2], 0.258; in assay [3], -0.0754; in assay [4], -0.35; in assay [5], 0.0618; in assay [6], -0.0496. Moreover, the “log2 ratio” value in assay [7] is -0.0709.

Take `O=C(CCl)Nc1ccc(F)cc1F`: the “log2 ratio” value in assay [1] was -0.387; in assay [2], 0.0319; in assay [3] it was -0.334; in assay [4], -0.55; in assay [5] it was -0.199; in assay [6], -0.962. In assay [7], the “log2 ratio” value is -0.107.

In the case of `O=C(CCl)N1CCC(C(=O)N2CCCCCC2)CC1`, the “log2 ratio” value in assay [1] was 0.0804; in assay [2] it was 0.0166; in assay [3], -0.255; in assay [4] it was -0.488; in assay [5] it was -0.287; in assay [6] it was -0.0376. Further, the “log2 ratio” value in assay [7] is 0.016.

Regarding `CC(NC(=O)CCl)c1noc(Cc2ccccc2)n1` (stereo unspecified), the “log2 ratio” value is -0.447 in assay [1]; -0.0798 in assay [2]; -0.347 in assay [3]; -0.443 in assay [4]; -0.534 in assay [5]; -0.904 in assay [6]. In addition, in assay [7], the “log2 ratio” value is -0.247.

As to `CC(=O)Nc1ccc(NC(=O)CCl)cc1`, the “log2 ratio” value in assay [1] was -0.353; in assay [2], 0.016; in assay [3], -0.228; in assay [4], -0.811; in assay [5], -0.0361; in assay [6], -1.31 (active). Besides, the “log2 ratio” value in assay [7] is -0.229.

As for `Cl.O=C(CCl)N1CCCC(c2ncc[nH]2)C1` (stereo unspecified), the “log2 ratio” value is 0.0496 in assay [1]; 0.000136 in assay [2]; -0.124 in assay [3]; -0.0422 in assay [4]; 0.113 in assay [5]; -0.517 in assay [6]. Also, the “log2 ratio” value in assay [7] was -0.0255.

As to `CC(NC(=O)CCl)c1ccc2[nH]ncc2c1` (stereo unspecified), the “log2 ratio” value was -0.939 in assay [1]; -0.173 in assay [2]; -0.26 in assay [3]; -1.1 (active) in assay [4]; -0.0706 in assay [5]; -0.756 in assay [6]. Further, the “log2 ratio” value in assay [7] is -0.629.

The values are drawn from the supplement of paper PMC11732987, “Enantioselective OTUD7B fragment discovery through chemoproteomics screening and high-throughput optimisation” (Communications Chemistry, 2025).
